# In PubChem BioAssay AID589 (National Center for Advancing Translational Sciences (NCATS), 2007):
# Out of some 59,000 compounds screened, about 6,200 (11%) were called active. Not shown: some 9% with an inconclusive outcome. Cut-off read from the data, not from the text of the source: active = max dye-equivalent concentration above about 10 nM; inconclusive = mostly about 1.1 nM to 9.6 nM; inactive = weaker than that. The list comes from a sample in which actives are over-represented; it also holds similar structures and randomly drawn compounds.
# Assay: qHTS Assay for Spectroscopic Profiling in 4-MU Spectral Region
# Details: compound autofluorescence, 340/450 nm, 4-MU equivalents; stronger effect = higher value
# Summary of the method: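 Compounds in 100 mM Tris, pH 8.0, incubated 15 min at room temperature, then fluorescence read at 340 nm excitation/450 nm emission. Signal converted to 4-MU dye-equivalent concentration using an on-plate six-point 4-MU standard curve.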
row,Compound,max dye-equivalent concentration
1,Cc1cn(C2C=CC(CO)O2)c(=O)[nH]c1=O (centres undefined),inactive
2,NC(=O)COc1ccc2c3c(c(=O)oc2c1)CCCCC3,26 nM (active)
3,Cc1ccc(Cn2nnc3c(=O)n(CC(=O)N4CCCCC4)cnc32)cc1,inactive
4,CCCNS(=O)(=O)c1ccc(CCC(=O)NCc2cccnc2)cc1,inactive
5,CCCC(NC(=O)c1ccccc1)c1nc2ccccc2n1Cc1ccc(C(=O)OC)o1 (centres undefined),inactive
6,COc1ccc(NC(=O)c2c(SC)nsc2SC)cc1,inactive
7,CC(C)(C)OC(=O)c1c(N)n(CCCN2CCCC2=O)c2nc3ccccc3nc12,6400 nM (active)
8,Cc1ccc(S(=O)(=O)C(C#N)c2nc3ccccc3nc2N2CCCC2)cc1C (centres undefined),150 nM (active)
9,COC(=O)c1ccc(Oc2nc(Nc3ccc(F)cc3)nc(N3CCCC3)n2)cc1,inactive
10,COCCNc1ncnc2ccc(-c3cccnc3)cc12,inactive
11,CCn1nc(NC(=O)c2ccco2)c2cc3ccc(C)cc3nc21,64 nM (active)
12,Cc1cccc2nc(CNc3ccc(F)cc3)cn12,inactive
13,CNC(=O)CSc1nnnn1-c1ccc(C)cc1C,inactive
14,COCCCN1C(=O)c2ccc(C(=O)Nc3ccc(OC)cc3OC)cc2C1=O,inactive
15,C=CCn1c(SCC(=O)NC23CC4CC(CC(C4)C2)C3)nc(O)cc1=O,inactive
16,O/N=C1\CC2(Cc3nonc31)OCCO2,inactive
17,Cc1ccnc(N2CCC(C(=O)NC3CCCCCC3)CC2)n1,inactive
18,COc1ccc(OCC(=O)N2CCN(C(=O)c3cccs3)CC2)cc1,inactive
19,COc1cccc(-c2nnc(N(C)C(=O)c3ccno3)s2)c1,34 nM (active)
20,COc1ccccc1N1CCN(Cc2nnnn2CCc2ccccc2)CC1,inactive
21,CCOC(=O)N1CCC(NC(=O)Cc2cn(C)c3ccccc23)CC1,inactive
22,Cc1cc(C)cc(N(C(C)C(=O)Nc2c(C)n(C)n(-c3ccccc3)c2=O)S(C)(=O)=O)c1 (centres undefined),inactive
23,CS(=O)(=O)N1CCC2(CC1)CN(Cc1ccccc1)C2,inactive
24,COc1cccc(N(CC(=O)NC2CCCC2)C(=O)Cn2nnc(-c3ccc(C)cc3)n2)c1,inactive
25,O=c1c(-c2ccc3c(c2)OCCO3)c(C(F)(F)F)oc2cc(O)cc(O)c12,inactive
26,Cn1cc(-c2nc3cnc(N4CCNCC4)nc3n(CCC#N)c2=O)c2ccccc21,inactive
27,CC(C)(C)n1nnnc1C(c1ccc2ncccc2c1)N1CCSCC1 (centres undefined),inactive

row,Compound,max dye-equivalent concentration
1,O=C(O)C1CCN(c2ncnc3ccc(-c4ccccc4C(F)(F)F)cc23)CC1,inactive
2,O=C(c1cc(C(F)(F)F)cc(C(F)(F)F)c1)N1CCC[C@@]2(CCN(c3ccccn3)C2)C1,inactive
3,CCOC(=O)C(C(=O)OCC)C(C#N)c1ccccc1 (centres undefined),inactive
4,CCCC(=O)Nc1c(O)c2ccccc2[nH]c1=O,inactive
5,COC(=O)Cc1csc(Nc2c(C)n(C)n(-c3ccccc3)c2=O)n1,inactive
6,OCCCN1c2ccccc2Nc2nnc(-c3ccccc3)cc21,94 nM (active)
7,O=C(C1=C(O)C(=O)N(Cc2ccccc2)C1c1cccnc1)c1ccco1 (centres undefined),inactive
8,CCn1c(CSc2ncccn2)nnc1SCC(=O)N1c2ccccc2CC1C (centres undefined),inactive
9,CCOC(=O)C1CCN(Cc2coc3ccc(Cl)cc3c2=O)CC1,inactive
10,Cc1cc(C)c2c(n1)nn1c(N3CCOCC3)cc(C)nc21,6300 nM (active)
11,CC(C)COC(=O)c1ccc(NC(=O)C2C3C=CC(C3)C2C(=O)O)cc1 (centres undefined),inactive
12,O=C(Nc1ccc2c(c1)OCCO2)c1ccncc1,inactive
13,COCCCNC(=O)c1ccc2c(c1)ncn2-c1ccccc1OC,inactive
14,CC[C@@H]1Cc2cc(O)ccc2C2=C1c1ccc(O)cc1C[C@H]2CC,270 nM (active)
15,Cn1c(CCN2CCCCCC2)nc2cc(NC(=O)Nc3ccccc3)ccc21,inactive
16,CN(C(=O)COc1nnc(-c2cccs2)c(-c2cccs2)n1)c1ccccc1,inactive
17,CCOC(=O)c1oc2ccccc2c1NC(=O)c1cccs1,18 nM (active)
18,CCOC(=O)c1sc(=S)n2c1[nH]c(=O)c1ccc(C(=O)OC)cc12,inactive
19,C=CCNc1nnc(C)c2ccccc12,inactive
20,CCCCC(=O)Nc1cc(C)c2c(=O)oc3ccccc3c2n1,inactive
21,CC(=O)c1sc2nc(SCC(=O)N3CCCCC3)[nH]c(=O)c2c1C,inactive
22,CC(=O)N=c1ncn(CC(COC(C)=O)OC(C)=O)c2nc[nH]c12 (centres undefined),inactive
23,CCC(=O)Nc1cccc(NC(=O)c2cccnc2)c1,inactive
24,O=C(O)c1ccc(NC(=O)c2cccs2)cc1,inactive
25,Nc1ccc2[nH]cc(CCC(=O)O)c2c1,inactive
26,COc1cc([C@H]2c3cc4c(cc3[C@@H](O[C@@H]3O[C@H]5CO[C@@H](C)O[C@]5(O)C[C@H]3O)[C@@H]3COC(=O)[C@H]23)OCO4)cc(OC)c1O,inactive
27,O=S(=O)(c1cccs1)N1CCc2ccccc2C1,inactive
